Six1-Eya2 blk = blocks human Six1 binding to Eya2 | 360,000 tested, 0.56% active | AlphaScreen GST-Six1/His-Eya2 binding, biochemical; stronger effect = lower value | Q15475+O00167 | AID 651725 | activity change, % (concentration not given with the values); in the data active = activity change below about -65%; inconclusive = mostly about -30% to -63%
Target sequence (O00167 whole entry, looked up): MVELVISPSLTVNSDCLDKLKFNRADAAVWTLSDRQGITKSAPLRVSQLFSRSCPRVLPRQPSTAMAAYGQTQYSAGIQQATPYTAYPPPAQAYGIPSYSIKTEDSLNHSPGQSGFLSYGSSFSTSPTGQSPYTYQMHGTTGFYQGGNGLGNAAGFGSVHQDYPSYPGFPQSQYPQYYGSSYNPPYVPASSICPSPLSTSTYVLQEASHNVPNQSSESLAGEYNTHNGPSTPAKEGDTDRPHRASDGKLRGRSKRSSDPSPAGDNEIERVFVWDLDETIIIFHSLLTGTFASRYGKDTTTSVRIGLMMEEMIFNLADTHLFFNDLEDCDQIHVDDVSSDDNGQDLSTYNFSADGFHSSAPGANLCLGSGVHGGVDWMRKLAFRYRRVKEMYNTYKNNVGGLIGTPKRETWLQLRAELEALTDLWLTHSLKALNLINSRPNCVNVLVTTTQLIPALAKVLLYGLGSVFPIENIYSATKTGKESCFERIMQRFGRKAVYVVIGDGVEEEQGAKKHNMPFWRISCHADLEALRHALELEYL
Target sequence (Q15475 whole entry, looked up): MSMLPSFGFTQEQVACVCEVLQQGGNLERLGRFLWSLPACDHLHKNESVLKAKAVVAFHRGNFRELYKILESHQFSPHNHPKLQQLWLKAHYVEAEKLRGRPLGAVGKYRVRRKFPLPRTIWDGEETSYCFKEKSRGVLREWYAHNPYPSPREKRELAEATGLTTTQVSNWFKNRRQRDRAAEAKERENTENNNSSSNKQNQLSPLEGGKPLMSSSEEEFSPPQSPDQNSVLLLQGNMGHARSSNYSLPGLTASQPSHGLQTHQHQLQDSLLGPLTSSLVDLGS
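Compounds are tested against tagged Six1 and Eya2 proteins bridged by glutathione donor and nickel acceptor beads; after a one-hour incubation at 37 °C without light, AlphaScreen emission is recorded.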
JMJD2A Tudor = inhibitors of human JMJD2A Tudor domain; 390,000 tested, 4.4% active; AlphaScreen JMJD2A-Tudor / H3K4me3 peptide binding; O75164; Potency, µM (titrated, usually from 114 µM), most hits filed as inhibitors; also: nearly all actives have a fitted effect of over 50% in size
HP1b chromo inh = blocks HP1-beta chromodomain binding to methylated histone tails; P83916; AlphaScreen HP1-beta / biotin-H3K9me3 peptide binding; Potency, µM (titrated, usually from 114 µM), usual class: inhibitors; 390,000 tested, 0.56% active; AID 540317; also: nearly all actives have a fitted effect of over 70% in size
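AlphaScreen: HP1-beta (50 nM) preformed 30 min with biotin-H3(1-18)K9me3 peptide (50 nM) in PBS pH 7.4, 0.01% Tween-20. Compound added for 30 min at RT, then streptavidin donor/nickel chelate acceptor beads (10 ug/mL) for 30 min.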
CtBP-E1A inh = blocks the CtBP interaction with E1A. AlphaScreen GST-E1A/His-CtBP binding, 1536-well; stronger effect = lower value. 340,000 tested, 0.49% active. AID 651724. activity change, % (concentration not given with the values); in the data active = activity change below about -65%; inconclusive = mostly about -30% to -63%
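Steps: dispense buffer (Tris pH 8.0, NaCl 300 mM, TCEP 1 mM, BSA, Tween 20); add 5X protein mix (GST-E1A, His-CtBP, 125 nM each); pin 23 nL compound; 2 h at 37 °C, dark; add 5X beads (50 ug/mL); 1 h; read.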
BAZ2B block = blocks human BAZ2B. 360,000 tested, 4.4% active. AID 504333. Potency, µM (titrated, usually from 114 µM), hits mostly inhibitors. AlphaScreen BAZ2B-H3K14Ac peptide displacement. Q9UIF8; also: nearly all actives have a fitted effect of over 60% in size
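Inhibition is scored as reduced AlphaScreen emission. The BAZ2B/b-H3(5-23)K14Ac complex (50 nM each) in PBS pH 7.4, 0.01% Tween-20 meets compound (up to 110 uM) for 30 min at RT before bead addition.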
G9a block = blocks human histone lysine methyltransferase G9a; Q96KQ7; AID 504332; G9a H3K9 monomethylation, AlphaScreen, 2 h; 350,000 tested, 8.8% active; Potency, µM (series often up to 102 µM), most hits filed as inhibitors; also: nearly all actives have a fitted effect of over 75% in size
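Chemiluminescent proximity detection of H3K9 monomethylation, read after 10 min bead incubation in the dark. Reaction: 20 nM G9a, 500 nM biotin-H3K9 peptide, 20 uM SAM cofactor, 2 h, room temperature, following 15 min enzyme-compound preincubation.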
Each line names hits and unclear results; the compound was inactive in the other large screens. An excerpt weighted towards active compounds, which were near 10% of everything screened. Unless noted, calls follow the shape of the dose curve; as a rule, active = well fitted inhibition curve with a large enough effect; inconclusive = small, poorly fitted or top-dose-only effect; inactive = no such curve, though single readings can be large or run the other way.

COc1ccc(CN2C(=O)CN=C2Nc2cc(C)ccc2C)cc1	BAZ2B block inconclusive, G9a block inconclusive
Fc1cccc(C2NN=C(c3ccccc3)S2)c1 (stereo not drawn)	G9a block inconclusive
COc1ccc(Cl)cc1S(=O)(=O)N1CCN(Cc2ccc3c(c2)OCO3)CC1	none
c1ccc(C2Nc3cccc4cccc(c34)N2)cc1	JMJD2A Tudor inconclusive, HP1b chromo inh inconclusive, BAZ2B block inconclusive, G9a block 12.6µM
Cc1nc(SCC(=O)Nc2cc(Cl)ccc2[N+](=O)[O-])nc(C)c1C	Six1-Eya2 blk inconclusive, JMJD2A Tudor inconclusive, HP1b chromo inh inconclusive, CtBP-E1A inh inconclusive, BAZ2B block 40µM, G9a block inconclusive
CCCCNC(=O)Nc1ccccc1C(=O)NCCC	none
CSCCOC(=O)c1[nH]c2c(c1C)C(=O)CC(c1ccco1)C2 (stereo not drawn)	JMJD2A Tudor 35µM, HP1b chromo inh inconclusive, BAZ2B block 45µM, G9a block 22µM
COc1ccc(NC2CCCN(C(=O)CCc3cccc(F)c3)C2)cc1 (stereo not drawn)	JMJD2A Tudor inconclusive, BAZ2B block inconclusive, G9a block 50µM
Cc1ccc(C)c(S(=O)(=O)c2nnn3c2nc(NCc2ccc4c(c2)OCO4)c2sccc23)c1	none (no result: Six1-Eya2 blk, CtBP-E1A inh)
COc1cc(CN2CCC(N3CCC(C(=O)N4CCCC4)CC3)CC2)cc2c1OCO2	none (no result: G9a block)
CC(=O)Nc1ccc2nc3c(=O)n(C)c(=O)n(C)c3nc2c1	Six1-Eya2 blk inconclusive, JMJD2A Tudor 79µM, BAZ2B block inconclusive, G9a block 40µM
COc1ccc(-c2nnc(SCC(=O)NCc3ccccc3)nc2-c2ccc(OC)c(OC)c2)cc1OC	BAZ2B block inconclusive, G9a block inconclusive (no result: Six1-Eya2 blk, CtBP-E1A inh)
COc1cc(C2/C(=C(\O)c3ccc4c(c3)CC(C)O4)C(=O)C(=O)N2CC2CCCO2)cc(OC)c1OC (stereo not drawn)	BAZ2B block inconclusive, G9a block 50µM
CCOC(=O)c1cc(OC(=O)c2ccc(OC)c(OC)c2)n(-c2ccccc2)n1	none (no result: Six1-Eya2 blk, CtBP-E1A inh)
O=C(CSc1nc(=O)n(Cc2ccncc2)c2c1CCC2)Nc1ccccc1	none (no result: Six1-Eya2 blk, CtBP-E1A inh)
O=C(Cc1ccsc1)N1CCc2c([nH]c3ccccc23)C1c1ccccn1 (stereo not drawn)	JMJD2A Tudor inconclusive, G9a block 50µM
COc1cccc(NC(=S)N(Cc2ccc(Cl)cc2)Cc2ccc(C(=O)O)cc2)c1	G9a block 50µM
CCN(CC)c1ccc(CNc2nnnn2C)cc1	BAZ2B block inconclusive, G9a block 32µM
CCOc1ccc(NC(=O)Cn2c(=O)nc(-c3ccccc3)c3ccccc32)cc1	none (no result: Six1-Eya2 blk, CtBP-E1A inh)
COc1ccc(/C=C2\SC(=S)N(CCC(=O)Nc3ccc(C(=O)O)cc3)C2=O)cc1OC	JMJD2A Tudor inconclusive
O=[N+]([O-])c1cc(Br)c(Nc2ccccc2)c([N+](=O)[O-])c1	JMJD2A Tudor 20µM, HP1b chromo inh inconclusive, BAZ2B block 14µM, G9a block 40µM (no result: CtBP-E1A inh)
Cc1ccc(OCC(=O)Nc2ccc3nc(SCC(=O)N4CCCC4)sc3c2)cc1	BAZ2B block inconclusive (no result: Six1-Eya2 blk, CtBP-E1A inh)
O=C(CSc1nc2ncc(Cl)cc2[nH]1)c1ccc2c(c1)OCO2	G9a block inconclusive
COc1ccc(NC2CCCN(C(=O)c3ccc(C)nc3)C2)cc1 (stereo not drawn)	G9a block 39.8µM
CC(CNC(=O)c1csc2c1CCCCC2)c1ccccc1 (stereo not drawn)	none (no result: Six1-Eya2 blk, CtBP-E1A inh)
CCOC(=O)C1CCN(C(=O)Cn2ncc3c([nH]c4ccc(C)cc43)c2=O)CC1	none (no result: Six1-Eya2 blk, CtBP-E1A inh)
COC(=O)C1=C(C)N(c2ccc(OC)c(OC)c2)C(=O)C1	G9a block 70.8µM
Cc1cc(Cl)c(S(=O)(=O)Nc2ccon2)cc1OCC(=O)NC1CCCCC1	none
CCc1ccc(-c2nc(CS(=O)CC(=O)NCCc3ccc(Cl)cc3)c(C)o2)cc1 (stereo not drawn)	none (no result: Six1-Eya2 blk, CtBP-E1A inh)
CCc1ccc(N2Cc3ccccc3C2)cc1	BAZ2B block inconclusive, G9a block 10µM
CCCOc1ccc(-c2nc(C#N)c(NCC3CCCO3)o2)cc1 (stereo not drawn)	JMJD2A Tudor inconclusive, BAZ2B block 50µM, G9a block 71µM
CC(C)(C)c1ccc(C(=O)NCC(c2cccs2)S(=O)(=O)c2ccc(F)cc2)cc1 (stereo not drawn)	none (no result: Six1-Eya2 blk, CtBP-E1A inh)
Cc1cc(C)nc(/N=c2/ssnc2Cl)c1	G9a block 6.3µM (no result: BAZ2B block)
NC(=S)N=Nc1c(O)[nH]c2c(Cl)cc(Cl)cc12	Six1-Eya2 blk inconclusive, CtBP-E1A inh inconclusive (no result: BAZ2B block, G9a block)
CN(C)S(=O)(=O)c1ccc(NC(=O)COC(=O)c2ccccn2)cc1	JMJD2A Tudor inconclusive, BAZ2B block inconclusive, G9a block 50µM
O=C(CN1CCN(c2ncccn2)CC1)NCCC1=CCCCC1	JMJD2A Tudor 3.16µM, HP1b chromo inh inconclusive, BAZ2B block 50.1µM, G9a block inconclusive
CCc1cccc(NS(=O)(=O)c2c(C)nc3scc(C)n3c2=O)c1	G9a block 28µM
Cc1cc(NC(=O)c2ccc(C#N)cc2)n(-c2ccccn2)n1	G9a block 45µM
CCCCC(c1nnnn1CCOC)N1CCN(c2cccc(OC)c2)CC1 (stereo not drawn)	BAZ2B block 50µM, G9a block 45µM
COc1ccc(NC(=O)Nc2ccc(N(C)C)cc2)cc1	HP1b chromo inh inconclusive, BAZ2B block inconclusive, G9a block 3.5µM
CN(C)c1ccc(C=Cc2ccnc3c(O)cccc23)cc1	none (no result: JMJD2A Tudor, HP1b chromo inh, BAZ2B block, G9a block)
Fc1ccc(-n2c(Cc3cccs3)n[nH]c2=S)cc1Cl	G9a block 1.8µM
CCOc1ccc(N2CC(=O)N/C2=N\c2nc(C)cc(C)n2)cc1	JMJD2A Tudor inconclusive, G9a block 56µM
CCOC(=O)c1c(NC(=O)CSc2nnnn2-c2ccccc2OCC)sc2c1CC(C)(C)NC2(C)C	G9a block 50µM
Cc1nn(-c2cccc(Cl)c2)c2nc(C(F)(F)F)[nH]c(=O)c12	Six1-Eya2 blk inconclusive, CtBP-E1A inh inconclusive
O=C(CSc1cn(CCNC(=O)c2c(F)cccc2F)c2ccccc12)Nc1ccccc1F	none (no result: Six1-Eya2 blk, CtBP-E1A inh)
COc1ccc(OC)c(C(c2nnnn2CCc2ccccc2)N2CCN(c3ccccc3)CC2)c1 (stereo not drawn)	Six1-Eya2 blk inconclusive
COc1ccccc1CNC(=O)C12CC3CC(CC(C3)C1)C2	JMJD2A Tudor 79µM (no result: G9a block)
COc1ccc(NC2CCCN(C(=O)c3ccc4[nH]c(C)c(C)c4c3)C2)cc1 (stereo not drawn)	JMJD2A Tudor inconclusive, BAZ2B block 44.7µM, G9a block 39.8µM
CCOc1ccc(Nc2ccc(N)c(S(=O)(=O)O)c2)cc1	Six1-Eya2 blk inconclusive, JMJD2A Tudor 56µM, HP1b chromo inh 50µM, CtBP-E1A inh inconclusive (no result: BAZ2B block, G9a block)
CCc1ccc(CN2CCN(S(=O)(=O)Cc3ccccc3)CC2)cc1	JMJD2A Tudor 0.79µM, BAZ2B block 18µM, G9a block inconclusive

Screening results from PubChem BioAssay.
